PubChem BioAssay (NCI)
The panel holds about 83,000 compounds, 20% with a hit somewhere; the sample as a whole holds those more often.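 Growth was measured after 48 h exposure to one concentration of compound in 96-well plates. Values under 10 count as active.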 Calls of active or inactive are those of the source.

How the values were obtained:
Experiment in all cases: NCI-60 one-dose screen, 48 h (100 = growth as untreated, 0 = no growth, -100 = all killed)
Details in all cases: 10 µM unless noted
[1] = tested on: EKVX NSCLC
[2] = tested on: SN12C renal
[3] = tested on: UO-31 renal
[4] = tested on: TK-10 renal
[5] = tested on: ACHN renal
[6] = tested on: CAKI-1 renal
[7] = tested on: CCRF-CEM leukemia
[8] = tested on: MOLT-4 leukemia
[9] = tested on: SR leukemia
[10] = tested on: RPMI-8226 leukemia
[11] = tested on: OVCAR-8 ovarian
[12] = tested on: OVCAR-5 ovarian
[13] = tested on: OVCAR-4 ovarian
[14] = tested on: SK-OV-3 ovarian
[15] = tested on: IGROV1 ovarian
[16] = tested on: OVCAR-3 ovarian
[17] = tested on: HS 578T breast
[18] = tested on: NCI/ADR-RES ovarian
[19] = tested on: T-47D breast

Measured: growth

Cn1ccnc1C(=O)/C=C/c1ccc(NC(=O)Nc2ccc(Cl)cc2)cc1
inactive: [1] 91.7% | [2] 87.5% | [3] 97.7% | [4] 131% | [5] 88.4% | [6] 69.6% | [7] 62.9% | [8] 57.5% | [9] 32.6% | [10] 63.2% | [11] 81.9% | [12] 110% | [13] 76.3% | [14] 84.3% | [15] 96.7% | [16] 84.2% | [17] 77% | [18] 76.2% | [19] 62.7%

COc1cc(N=Cc2sc(Nc3nccs3)nc2O)cc(OC)c1OC
inactive: [1] 82.2% | [2] 94.7% | [3] 59% | [4] 224% | [5] 86% | [6] 69% | [7] 72% | [8] 78.2% | [9] 63.9% | [10] 81.6% | [11] 81.2% | [12] 103% | [13] 82.9% | [14] 104% | [15] 66% | [16] 82.8% | [17] 80.5% | [18] 78.4% | [19] 89.3%

COc1ccc(/C=C2\SC(=Nc3cc(C)on3)NC2=O)cc1
inactive: [1] 89.7% | [2] 100% | [3] 85.5% | [4] 106% | [5] 106% | [6] 96.6% | [7] 101% | [8] 100% | [9] 98.9% | [11] 102% | [12] 97.6% | [13] 109% | [14] 113% | [15] 99.2% | [16] 116% | [17] 96.9% | [18] 98.6% | [19] 104%

C#Cc1nc(C2=C(C)C(O)CC2)cs1 (configuration not stated)
inactive: [1] 113% | [2] 101% | [4] 151% | [5] 94.7% | [6] 110% | [7] 102% | [8] 95.1% | [9] 78.7% | [11] 107% | [12] 120% | [13] 115% | [14] 89% | [16] 120% | [17] 104% | [18] 35.9% | [19] 92%
active: [3] -66.1% | [15] 5.36%

CC(=NNc1ncnc2ccccc12)c1ccc(S(C)(=O)=O)cc1
inactive: [1] 91.1% | [2] 97.2% | [3] 73.1% | [4] 152% | [5] 103% | [6] 89.4% | [7] 99.9% | [8] 100% | [9] 100% | [11] 98.2% | [12] 111% | [13] 122% | [14] 102% | [15] 96.5% | [16] 118% | [17] 95.3% | [18] 103% | [19] 103%

COc1cc(/C=C/C(=O)c2ccccc2)ccc1Oc1nc(NCCO)nc(N2CCOCC2)n1
inactive: [1] 95.5% | [2] 97.3% | [3] 80.8% | [4] 124% | [5] 98.4% | [6] 86.2% | [7] 30.3% | [8] 71.3% | [10] 54.5% | [11] 99.1% | [12] 108% | [13] 109% | [15] 100% | [16] 124% | [17] 98% | [18] 107% | [19] 93.6%
active: [9] 8.72%

C=C1CC[C@H]2[C@@](C)(CCC3OC(c4ccc(OCc5cn(C6CC(OC(C)=O)C(OC(C)=O)C(COC(C)=O)O6)nn5)cc4)OC[C@]32C)[C@@H]1/C=C/C1=CCOC1=O (some centres not stated)
inactive: [1] 52.3% | [2] 67.5% | [3] 57.7% | [4] 119% | [5] 72.7% | [6] 77% | [7] 65.7% | [8] 62.1% | [9] 51% | [10] 41.2% | [11] 81.8% | [12] 97.4% | [13] 72.7% | [15] 89.2% | [16] 81.9% | [17] 75.7% | [18] 92.8% | [19] 40%

CCN1C(=S)N(CC)C2C1N=C(SC)N2/N=C/C=C/c1ccccc1[N+](=O)[O-] (configuration not stated)
inactive: [1] 93.6% | [2] 91.8% | [3] 94.8% | [4] 125% | [5] 78.1% | [6] 76.5% | [7] 93.1% | [8] 82.1% | [9] 75% | [11] 84.7% | [12] 98.2% | [13] 83.6% | [14] 109% | [15] 106% | [16] 121% | [17] 88.1% | [18] 94.3% | [19] 88.4%

COc1ccc(C(=O)c2cc(C(=O)/C=C/c3c(Cl)cccc3Cl)c3cc(C)ccn23)cc1
inactive: [1] 92.1% | [2] 94.2% | [3] 96.6% | [4] 119% | [5] 101% | [6] 89.9% | [7] 99.8% | [8] 96.4% | [9] 97% | [10] 92.6% | [11] 100% | [12] 102% | [13] 106% | [15] 95.9% | [16] 103% | [17] 95.7% | [19] 91.7%

N[C@@H](Cc1cn(-c2ccnc3ccccc23)nn1)C(=O)O
inactive: [1] 98.5% | [2] 93.2% | [3] 88.2% | [4] 101% | [5] 96.1% | [6] 97.3% | [7] 103% | [8] 107% | [9] 95.1% | [10] 106% | [11] 104% | [12] 101% | [13] 109% | [14] 101% | [15] 102% | [17] 109% | [18] 103% | [19] 101%

Cn1c(SCC(=O)Nc2ccc(-c3nc4ccc([N+](=O)[O-])cc4[nH]3)cc2)nc2ccccc2c1=O
inactive: [1] 84.5% | [2] 91.1% | [3] 84.7% | [4] 132% | [5] 65.6% | [6] 45.9% | [7] 86.8% | [8] 77.5% | [9] 82.4% | [10] 94.7% | [11] 77.8% | [12] 96% | [13] 67.5% | [14] 120% | [15] 75.9% | [16] 90.6% | [17] 81.5% | [18] 88.9% | [19] 72.1%

Cn1cc(-c2cc(N)n3nc(-c4cn(C)c5ccc(Cl)cc45)cc3n2)c2cc(Cl)ccc21
active: [9] 5.66%
inactive: [1] 94.9% | [2] 85% | [3] 100% | [4] 116% | [5] 102% | [6] 83.2% | [7] 24.8% | [8] 51% | [10] 88.5% | [11] 90.4% | [12] 107% | [13] 75.1% | [15] 88.9% | [16] 84.8% | [17] 107% | [18] 73.5% | [19] 90.7%

COc1cc(/C=C/C(=O)c2cc(OC)c(OC)c(OC)c2)ccc1Oc1nc(NCCO)nc(N2CCOCC2)n1
active: [2] 9.45% | [5] -52.5% | [7] 0.121% | [8] 6.72% | [9] -0.481% | [10] -24.9% | [14] 7.04% | [15] 1.1% | [16] -3.03% | [17] 7.51%
inactive: [1] 11.2% | [3] 20.9% | [4] 20.9% | [6] 15.6% | [11] 21.2% | [12] 18.3% | [13] 20% | [18] 64.5% | [19] 19.2%

C#Cc1nc(C2=C(C)C(OC(C)=O)/C(=N/OC(C)=O)C2)cs1 (configuration not stated)
active: [1] 9.96% | [3] -88.9% | [5] -66% | [6] -50.2% | [7] -39% | [8] -35.2% | [9] -25.6% | [10] -45.1% | [11] 0.146% | [13] -46% | [14] -78.4% | [15] -59% | [16] -15.8% | [17] 4.76% | [18] -5.63%
inactive: [2] 86.6% | [4] 203% | [12] 30.1% | [19] 67%

COc1ccc(/C=N/NC(=O)c2[nH]c3ccc(Br)cc3c2-c2ccccc2)s1
inactive: [1] 42.8% | [2] 50% | [3] 45.1% | [4] 122% | [5] 27% | [6] 24.5% | [8] 10.4% | [11] 12.3% | [12] 51.2% | [13] 75.5% | [15] 18% | [16] 22.8% | [17] 29.9% | [18] 15.8% | [19] 73.2%
active: [7] 9.96% | [9] 5.56% | [10] 7.49%

COc1ccc(-c2nc3ccc(-c4nnc(SCC(=O)Nc5ccc(C(=O)/C=C/c6ccc(Cl)cc6)cc5)o4)cc3[nH]2)cc1OC
inactive: [1] 91.9% | [2] 94.9% | [3] 87% | [4] 134% | [5] 94.3% | [6] 100% | [7] 100% | [8] 75.8% | [9] 73% | [10] 75.5% | [11] 106% | [12] 95.2% | [13] 108% | [14] 111% | [15] 91.9% | [16] 116% | [17] 96% | [18] 108% | [19] 89.4%

COC(=O)C(C)NS(=O)(=O)/N=C1\NC(=O)NC1=C(Cl)Cl (configuration not stated)
inactive: [1] 104% | [2] 98.7% | [3] 81.7% | [4] 140% | [5] 98.2% | [6] 99% | [7] 95.9% | [8] 100% | [9] 93.2% | [10] 104% | [11] 100% | [12] 98.8% | [13] 113% | [14] 119% | [15] 104% | [16] 117% | [17] 107% | [18] 105% | [19] 107%
